Hits are enriched below; roughly 2.2% of the tested compounds scored in any of these assays.
Abeta rescue – qHTS for compounds that reverse cellular toxicity of Amyloid beta (A-beta) peptide in yeast: Primary Screen. yeast expressing A-beta42, growth rescue, OD600, 48 h; response scale: 0% DMSO, 100% iron-clioquinol control. Potency, µM (highest dose often 46.1 µM), usual class: activators. 410,000 compounds, 0.063% hits. AID 1347071, 2019; further: nearly all actives have a fitted effect of over 55% in size
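Yeast A-beta toxicity model in growth medium with pinned compounds, 48 h at 30 C; growth read as absorbance at 600 nm. Normalized to FeCl3/clioquinol equimolar mix (positive) and DMSO (negative).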
aSyn yeast inh – qHTS of alpha-syn Inhibitors. Yeast expressing alpha-synuclein, growth rescue, BacTiter-Glo, 24 h. Potency, µM (titrated, usually from 46.1 µM), without a hit: top-dose growth rescue (activation), actives largely listed as activators. 370,000 compounds, 0.14% hits. AID 652106, 2013; further: % of control where 0% means no effect; nearly all actives have a fitted effect of over 65% in size
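Screening used galactose-induced yeast with toxic alpha-synuclein levels, exposed to compound for 24 hr at 30 deg C. Cell growth, read with BacTiter-Glo luminescence, gave the measured signal.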
TDP-43 yeast inh – qHTS of TDP-43 Inhibitors. Potency, µM (doses to about 46.1 µM), for the others: at the highest dose growth rescue (activation), hits mostly activators. 410,000 compounds, 1.8% hits. TDP-43 expressing yeast growth rescue, BacTiter-Glo, 24 h; further: % of control where 0% means no effect; nearly all actives have a fitted effect of over 50% in size
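Cell-based yeast growth screen: TDP-43 expression induced in galactose, inoculum OD600=0.02 after raffinose pregrowth to mid-log. Read-out BacTiter-Glo luminescence at 24 hr, 30 deg C; inhibition of toxicity seen as signal increase.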
Mito fusion yeast – qHTS Assay for Small Molecule Inhibitors of Mitochondrial Division or Activators of Mitochondrial Fusion; S. cerevisiae fusion-defective mutant growth rescue, CellTiterGlo 48 h; Potency, µM (highest dose often 46.1 µM), for inactives: at the top dose growth rescue (activation), hits mostly activators; 320,000 compounds, 0.23% hits; AID 485298, 2010; further: % of control where 0% means no effect; nearly all actives have a fitted effect of over 45% in size
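Yeast fusion mutant, YPEG (non-fermentable carbon), compound, 48 h at 37C non-permissive; CellTiterGlo added, 10 min RT, luminescence read. Rescued growth = division inhibition.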
FUS yeast rescue – qHTS for Suppressors of FUS Proteinopathy: Primary screen using FUS-linked yeast assay; S. cerevisiae FUS-expressing, growth rescue, OD600, 24 h; 390,000 compounds, 0.24% hits; Potency, µM (top dose mostly 76.6 µM), hits mostly activators;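 further: plate controls were DMSO vehicle for no effect and reference control for full effect; nearly all actives have a fitted effect of over 55% in size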
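Restored growth of FUS-toxic S. cerevisiae, read as 600 nm absorbance after 24 h at 30C in galactose medium (starting OD 0.005). Controls CP55940 and DMSO.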
* hit, by the source's call; i = inactive; ? = inconclusive; / = no result shown; ! = not active in a repeat; [ ] = another dose, or the depositor's remark. The call rests on the fitted dose curve; in most records, active means well fitted curve in the direction sought with a large enough effect; inconclusive means small, poorly fitted or top-dose-only effect, or another doubt; inactive means no such curve, though single readings can be large; an effect the other way counts as inactive or inconclusive. Potency means the concentration at half of the fitted maximal effect.

SMILES | Abeta rescue | aSyn yeast inh | TDP-43 yeast inh | Mito fusion yeast | FUS yeast rescue
COc1cc2nc(N3CCCN(C)CC3)nc(N(C)C3CCN(C)CC3)c2cc1OC | / | 0% | / | / | /
Cc1ccc(Cn2nnnc2CN2CCC(n3nnc4cc(C)ccc43)CC2)cc1 | i | 2% | 20µM* | 14% | i
O=C(Cn1c(=O)oc2ccccc21)NCCc1ccccc1 | i | 4% | 23% | -45% | i
O=C(COc1ccc(Cl)cc1)N1CCN(Cc2ccccc2)CC1 | i | 2% | -10% | 1% | i
S=P(c1ccccc1)(c1ccccc1)c1cnc2ccccn12 | / | / | / | / | 22µM*
O=P(Nc1cccc(F)c1)(Oc1ccccc1F)Oc1ccccc1F | ? | 18µM* | 28% | 14% | i
O=C(c1ccccc1Cl)N1CCC(c2nc3ccccc3s2)CC1 | i | / | 16µM* | / | i
CCOC(=O)[C@]12Cc3ccccc3[C@H]1N(C)C(=O)c1cc(OC)ccc12 | i | 4% | 35µM* | / | i
COc1ccc(-c2nc(CN3C(=O)CN=C(c4ccccc4)c4ccccc43)c(C)o2)cc1OC | i | / | 0%[9.22 µM] | / | i
CN(N=O)c1ccc(O)c(O)c1 | / | 2% | / | ? | /
C[C@@H]1CCCCO[C@H](CN(C)Cc2ccccc2)[C@@H](C)CN([C@H](C)CO)C(=O)c2cc(NC(=O)c3ccccc3)ccc2O1 | i | 5% | ? | / | i
Cc1ccccc1C(=O)NNC(=S)NC(=O)COc1ccccc1 | i | 3.2µM* | 3% | 7% | i
O=c1[nH]/c(=C\c2ccc(N(CCCl)CCCl)cc2)c(=O)[nH]/c1=C\c1ccc(N(CCCl)CCCl)cc1 | / | -1% | / | / | /
COC1C(C)OC(OC2CC(C)(O)Cc3cc4c(c(O)c32)C(=O)c2c(O)cc3c(c2C4=O)OC2OC3(C)C(O)C(N(C)C)C2O)C(OC)C1(C)OC (centres undefined) | i | ? | 22µM* | / | /
c1ccc(-c2ccc(C(c3ccccc3)n3ccnc3)cc2)cc1 (centres undefined) | i | ? | 6.3µM* | 14µM* | i
C[C@H]1COC(=O)[C@@H](Cc2ccc(F)cc2)CC/C=C/C[C@H](CC(=O)N(CCO)Cc2ccccc2)C(=O)N1 | i | ? | 18% | / | i
CSc1ccc(C(c2c(O)c3ccccc3oc2=O)c2c(C)n(C)n(-c3ccccc3)c2=O)cc1 (centres undefined) | i | 12% | -17% | 13% | ?
Cc1nc2cc([N+](=O)[O-])ccc2c(=O)n1-c1ccccc1[N+](=O)[O-] | i | 12% | 16µM* | 3% | i
COc1ccc(-c2coc3c(C(=O)Nc4cc(OC)c(OC)c(OC)c4)cccc23)c(C)c1 | i | -5% | ? | / | i
O=C(O)C1(Br)CC12c1ccccc1-c1ccccc12 (centres undefined) | i | -1% | 13µM* | / | /
Cc1ccccc1CN1C(=O)C(C)N=C(c2ccccc2)c2ccccc21 (centres undefined) | i | / | 14µM* | / | i
Cc1csc2nc(COC(=O)c3ccccc3NC(=O)c3ccc(F)cc3)cc(=O)n12 | i | / | ? | / | i
Oc1ccc(-[n+]2c(-c3ccccc3)cc(-c3ccccc3)cc2-c2ccccc2)cc1 | i | -8% | -5% | 10% | i
Cc1c(C(=O)c2cccc3ccccc23)c2cccc3c2n1[C@H](CN1CCOCC1)CO3 | i | 16% | 25µM* | 9.2µM* | i
Cc1cccc(NC(=O)COC(=O)c2cc(C)n(C3CC3)c2C)c1 | i | 17% | 35µM* | 18% | i
SMILES | Abeta rescue | aSyn yeast inh | TDP-43 yeast inh | Mito fusion yeast | FUS yeast rescue
Cc1oc(-c2ccccc2)nc1CN1C(=O)C(C)N=C(c2ccccc2F)c2cc(Cl)ccc21 (centres undefined) | i | -29% | ? | 25% | i
C[C@@H]1CN([C@@H](C)CO)C(=O)CCCn2nncc2CO[C@@H]1CN(C)C(=O)Nc1ccc(N2CCCCC2)cc1 | i | -12% | 0% | / | i
Cc1c(C(c2ccc(Br)cc2)c2c(O)c3ccccc3oc2=O)c(=O)n(-c2ccccc2)n1C (centres undefined) | i | -4% | 14µM*! | -31% | ?
COc1cc(Cn2c(=O)oc3ccc(C)cc32)ccc1OC(C)C | i | -6% | 35µM* | 7% | i
CC(C)(C)NC(=O)C1CC2CCCCC2CN1 (centres undefined) | i | -3% | -17% | 3.5µM* | i
CC1CCC(C)(NS(=O)(=O)OCC(Cl)(Cl)Cl)CC1 (centres undefined) | i | 4% | 18µM* | -8% | i
C=C(C=O)CC1CC(O)[C@]2(C)OC3CC4OC5C[C@]6(C)O[C@]7(C)CCC8OC9C[C@]%10(C)OC%11C(C)=CC(=O)OC%11CC%10OC9C[C@@H](C)C8OC7CC6O[C@]5(C)CC5OC5C4OC3CC2O1 (some centres undefined) | i | 5% | 3.2µM* | -10% | i
O=C(CN1C(=O)CN=C(c2ccccc2)c2ccccc21)Nc1cccc(C(F)(F)F)c1 | i | / | 35µM* | / | ?
CC[C@@]1(O)C(=O)OCc2c1cc1n(c2=O)Cc2cc3c(NC(=O)CN)cccc3nc2-1 | i | -2% | -6% | 6% | i
COc1ccc(C(=O)Nc2ccc(Cl)cc2C(=O)c2ccccc2)c(OC)c1 | i | / | 14% | / | ?
O=C(CN1CCOCC1)c1cccc2ccccc12 | i | 2% | 6% | -4% | i
COc1ccc(Br)cc1C1SCC(=O)Nc2c1c(C)nn2-c1ccccc1C (centres undefined) | i | / | 5% | / | i
Oc1ccccc1-[n+]1c(-c2ccccc2)cc(-c2ccccc2)c(O)c1-c1ccccc1 | i | 4% | 5% | 11µM* | ?
N#Cc1cc2c(nc1SCC(=O)Nc1ccc(C(F)(F)F)cc1)C1CCN2CC1 | i | / | 17% | / | i
COc1ccc(CC2NCC(O)C2OC(C)=O)cc1 (centres undefined) | i | ? | 13µM* | / | i
Cc1ccccc1-c1ccc2n1Cc1cnnn1-c1ccccc1-2 | i | 5% | 13µM* | / | i
Cc1nc2ccc(NC(=O)C3COc4ccccc4O3)cc2s1 (centres undefined) | i | 1% | 16µM* | 5% | i
COC(=O)[C@@H]1N=C(c2ccc(OC)cc2)O[C@]12C(=O)N(Cc1ccc(OC)cc1)c1ccccc12 | i | 2% | -18% | / | 14µM*
CC(=O)NCC(N)C(=O)c1ccc(C)cc1 (centres undefined) | / | 1% | / | / | /
Nc1ccc(N=Nc2ccccc2)cc1 | i | -1% | -15%[0.397 µM] | -4% | i
S=C(NCCc1ccccc1)N1Cc2cc(Br)ccc2-n2nncc2C1 | ? | ? | 22µM* | / | i
